Source: PubChem BioAssay (NCATS)
Results filed as inconclusive are left out. Activity calls are given as the source filed them. Calls follow the shape of the dose curve; as a rule, active = well fitted inhibition curve with a large enough effect; inconclusive = small, poorly fitted or top-dose-only effect; inactive = flat fitted curve, though single readings scatter.

What was measured:
Assay in all cases: qHTS profiling for inhibitors of Plasmodium falciparum proliferation (AID 504749); also: nearly all actives have a fitted effect of over 60% in size
Conditions in all cases: P. falciparum in erythrocytes, SYBR Green DNA, 72 h; series mostly up to 28.7 µM
[1] = system: CP260
Method in brief: (§1)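 P. falciparum-infected erythrocytes (0.3% parasitemia, 2.5% hematocrit final) were exposed to compounds for 72 h at 37 C in 5% CO2, then lysed with SYBR Green buffer overnight at room temperature; parasite DNA fluorescence was normalized to artemisinin and DMSO controls.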

[2] = system: CP262
Method in brief: as §1

[3] = system: CP265
Method in brief: as §1

[4] = system: CP268
Method in brief: as §1

[5] = system: CP269
Method in brief: as §1

[6] = system: CP286
Method in brief: as §1

[7] = system: CP291
Method in brief: as §1

[8] = system: CP297
Method in brief: as §1

[9] = system: CP305
Method in brief: as §1

[10] = system: CP315
Method in brief: as §1

[11] = system: CP325
Method in brief: as §1

[12] = system: CP329
Method in brief: as §1

[13] = system: CP335
Method in brief: as §1

[14] = system: DFO2036
Method in brief: as §1

[15] = system: DIV14
Method in brief: as §1

[16] = system: DIV17
Method in brief: as §1

[17] = system: DIV30
Method in brief: as §1

[18] = system: Dd2
Method in brief: as §1

[19] = system: ECU
Method in brief: as §1

[20] = system: FAB9
Method in brief: as §1

[21] = system: GB4
Method in brief: as §1

[22] = system: HB3
Method in brief: as §1

[23] = system: ICS
Method in brief: as §1

[24] = system: JCK
Method in brief: as §1

[25] = system: N140
Method in brief: as §1

[26] = system: P93_24
Method in brief: as §1

[27] = system: P94_40
Method in brief: as §1

[28] = system: PAD
Method in brief: as §1

[29] = system: PC15
Method in brief: as §1

[30] = system: PC26
Method in brief: as §1

[31] = system: PC49
Method in brief: as §1

[32] = system: SC27B
Method in brief: as §1

[33] = system: TAB109
Method in brief: as §1

[34] = system: TAB113
Method in brief: as §1

[35] = system: TAB165
Method in brief: as §1

[36] = system: W2
Method in brief: as §1

Measured: Potency

COc1cc2nc(N(C)CCCNC(=O)[C@@H]3CCCO3)nc(N)c2cc1OC
inactive: all assays above
